Measurements: PubChem BioAssay AID493220 (National Center for Advancing Translational Sciences (NCATS), 2011)
Records with an inconclusive call do not appear. Calls of active or inactive are those of the source. Calls follow the shape of the full dose curve.

target: Polyunsaturated fatty acid lipoxygenase ALOX15 (Homo sapiens) (UniProt P16050); test: Inhibitors of 12-hLO (12-human lipoxygenase): 15hLO-1 Cuvette-Based Inhibition Counterscreen Assay for 12hLO Followup Compounds; conditions: purified 15hLO-1, UV 234 nm product formation
Sequence (P16050 whole entry, looked up): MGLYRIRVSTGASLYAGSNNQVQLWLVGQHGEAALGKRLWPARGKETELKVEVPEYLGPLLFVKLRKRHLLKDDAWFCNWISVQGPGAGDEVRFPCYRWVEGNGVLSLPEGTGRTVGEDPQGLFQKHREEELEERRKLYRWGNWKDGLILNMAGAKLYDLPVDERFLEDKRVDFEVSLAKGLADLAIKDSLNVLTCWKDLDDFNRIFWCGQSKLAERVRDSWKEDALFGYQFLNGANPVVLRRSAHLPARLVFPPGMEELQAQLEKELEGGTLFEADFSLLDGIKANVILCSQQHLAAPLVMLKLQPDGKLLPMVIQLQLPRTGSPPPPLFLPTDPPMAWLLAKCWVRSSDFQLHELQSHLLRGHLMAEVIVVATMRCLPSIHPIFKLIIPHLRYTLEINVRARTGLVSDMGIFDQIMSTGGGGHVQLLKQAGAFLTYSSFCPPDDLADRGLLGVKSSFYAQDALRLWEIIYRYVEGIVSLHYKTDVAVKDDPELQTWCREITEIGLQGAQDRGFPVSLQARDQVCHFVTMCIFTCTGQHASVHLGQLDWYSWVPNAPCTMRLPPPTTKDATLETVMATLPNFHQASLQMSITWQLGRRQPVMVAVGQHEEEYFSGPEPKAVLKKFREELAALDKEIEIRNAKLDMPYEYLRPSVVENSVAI
Procedure: Human lipoxygenase 15hLO-1 is a member of the closely related lipoxygenase family of enzymes which catalyze the site-specific oxidation of arachidonic acid to various hormone precursor molecules and as such is a candidate for drug development in a variety of disease areas, such as cancer and inflammation. The enzyme activity of 15hLO-1 was determined by a direct measurement of product formation by monitoring the absorbance at 234 nm in a 2 mL cuvette. IC50 values of inhibitors were obtained by measuring the enzymatic rate at a variety of concentrations (Carroll et al, Segraves et al). A purified preparation of human 15hLO-1 was supplied by Professor Ted Holman, University of California, Santa Cruz. This assay was run against 12hLO followup compounds with the goal of identifying selective 12hLO inhibitors. Assay Provider: Holman, T.R., University of California, Santa Cruz Screening Center PI: Austin, Christopher P. Screening Center: NIH Chemical Genomics Center
For control experiments, 2 mL of substrate buffer (10 uM arachidonic acid / 25 mM HEPES / 0.01% (v/v) Triton X-100, pH 8.0) was aliquoted in a cuvette with a magnetic stir bar. After equilibrium was ensured, an aliquot of inhibitor solvent was added (DMSO), and equilibrium was once again assured. The reaction was started by adding enzyme to the cuvette and the reaction was followed until completed. The inhibition experiments were performed as above, except the actual inhibitory compound was added instead of vehicle. To achieve an IC50, typically 5 concentrations of the inhibitor were studied. If the inhibitor concentration was constant, then five different reaction volumes were used. Step \ Parameter \ Value \ Description 1; UV-Vis; 234 nm; Equilibration 2; Reagent; 2 mL; Substrate buffer 3; UV-Vis; 234 nm; Equilibration 4; Reagent; varies; Compound 5; UV-Vis; 234 nm; Equilibration 6; Reagent; 50-200 nM; Enzyme 12-hLO 7; UV-Vis; 234 nm; Enzymatic reaction Step \ Notes 1; Blank cuvette to air. 2; 10 uM AA, 25 mM HEPES, 0.01% Triton X-100, pH 8. 3; No change in absorbance ensured. 4; Compound vehicle or compound in various concentrations depending on potency. 5; No change in absorbance ensured. 6; Enzyme concentration to achieve reaction rate between 0.02 and 0.04 AU/s. 7; Enzymatic reaction visualized until completion.

| SMILES | outcome | Potency |
| --- | --- | --- |
| COc1ccc(C(=O)Nc2cc(C(=O)c3ccccc3)c(C)oc2=O)cc1 | inactive |  |
| CC(Oc1ccc(Cl)cc1Cl)C(=O)NC1=NN(c2ccccc2)C(=O)C1 (stereo not given) |  | 65 µM (active) |
| Oc1ccc(Cl)cc1-c1cc(-c2ccco2)[nH]n1 |  | 2.03 µM (active) |
| CCc1cc(-c2n[nH]c(C)c2Oc2ccc(C(C)C)cc2)c(O)cc1O |  | 3.87 µM (active) |
| CCc1cc(-c2[nH]ncc2-c2ccc3c(c2)OCO3)c(O)cc1O |  | 4.01 µM (active) |
| N#CC1=C(N)Oc2n[nH]c(-c3cccs3)c2C1C1CCCCC1 (stereo not given) |  | 9.33 µM (active) |
| Cc1ccc(C(=O)Nc2nnc(-c3ccco3)o2)cc1 | inactive |  |
| Oc1ccccc1-c1cc(-c2ccc3c(c2)OCCO3)n[nH]1 |  | 2.55 µM (active) |
| Cc1ccc(S(=O)(=O)Nc2ccc(NC(=O)Nc3cccc(C(F)(F)F)c3)cc2)cc1 |  | 31.5 µM (active) |
| O=C(/C=C/c1ccc(O)c(O)c1)c1ccc(S(=O)(=O)N2CCCCCC2)cc1 |  | 1.31 µM (active) |
| Cc1ccc(S(=O)(=O)Nc2nc(C)c(NC(=O)Nc3ccc(Cl)cc3Cl)s2)cc1 | inactive |  |
| O=C1c2ccccc2NC(c2ccc(Cl)cc2Cl)N1O (stereo not given) |  | 37.4 µM (active) |
| COc1ccc(-c2n[nH]c(C(F)(F)F)c2-c2cc3ccccc3o2)c(O)c1 |  | 6.5 µM (active) |
| O=C(Nc1nnc(-c2ccccn2)o1)c1ccc(Br)cc1 | inactive |  |
| Oc1ccc(-c2csc(-c3ccccc3)n2)cc1O |  | 0.67 µM (active) |
| CC1=NN(c2ccc(Cl)cc2)C(=O)C1C(c1ccccc1O)c1c(C)[nH]n(-c2ccc(Cl)cc2)c1=O (stereo not given) |  | 20 µM (active) |
| CCOC(=O)Cc1cc(=O)n(-c2nc3ccccc3s2)[nH]1 | inactive |  |
| CC1=NN(c2ccc(Cl)cc2)C(=O)C1C(c1cccc(O)c1)c1c(C)[nH]n(-c2ccc(Cl)cc2)c1=O (stereo not given) |  | 22.8 µM (active) |
| COc1ccc2nc(NC(=O)c3cccc(OCc4c(C)noc4C)c3)sc2c1 |  | 33.6 µM (active) |
| Cc1ccc(C(=O)Nc2nnc(-c3ccco3)o2)cc1C | inactive |  |

| SMILES | outcome | Potency |
| --- | --- | --- |
| Oc1ccc(-c2nc(-c3ccc(O)c(O)c3)cs2)cc1 |  | 0.61 µM (active) |
| COc1cccc(-c2cnc(NCc3cc(Cl)ccc3O)n2C)c1 |  | 32.9 µM (active) |
| O=C(NC(=S)Nc1ccccc1N1CCCC1)c1ccc([N+](=O)[O-])cc1 | inactive |  |
| COc1cc(CNc2ccc(O)cc2)cc(Br)c1OCc1ccccc1F | inactive |  |
| CSCCC(NC(=O)c1ccc(Cl)cc1)C(=O)OCC(=O)Nc1ccc(C#N)cc1 (stereo not given) |  | 46.2 µM (active) |
| CCOc1ccc(-c2[nH]ncc2Oc2cccc(OC)c2)c(O)c1 |  | 2.96 µM (active) |
| Oc1ccccc1-c1cc(-c2cccc(F)c2)n[nH]1 |  | 4.81 µM (active) |
| Cc1ccc(NC(=O)Nc2cccs2)c(Cl)c1 |  | 58.8 µM (active) |
| Oc1ccc(C2=Nn3c(nnc3-c3ccco3)SC2)cc1O |  | 39.1 µM (active) |
| c1ccc(-c2nc(NCc3cccnc3)c3oc4ccccc4c3n2)cc1 |  | 31 µM (active) |
| CCCOC(=O)c1ccc(Oc2c(-c3ccc(O)cc3O)n[nH]c2C)cc1 |  | 6.81 µM (active) |
| CCc1ccc(S(=O)(=O)/N=C2/C=C(Sc3ncn[nH]3)C(=O)c3ccccc32)cc1 |  | 9.52 µM (active) |
| COc1ccc(Cc2nc(C(=O)Nc3ccc(OC)cc3)cs2)cc1 |  | 8.84 µM (active) |
| COc1cc(CNc2ccc(N3CCCC3)cc2)ccc1OCc1ccccc1 | inactive |  |
| O=C(CSc1n[nH]c(-c2ccccc2)n1)c1ccc(O)c(O)c1 |  | 5.77 µM (active) |
| COc1ccc(C(Nc2ccccn2)c2c(NC(=O)c3ccco3)sc(C)c2C)cc1 (stereo not given) |  | 62.7 µM (active) |
| COc1ccc(NC2=NCC(Cc3ccc(Br)cc3)S2)cc1 (stereo not given) |  | 8.89 µM (active) |
| COc1ccc(/C=C/c2nc(-c3ccccc3O)n[nH]2)cc1 |  | 11.2 µM (active) |
| Cc1cc(Cl)cc(Cl)c1OCC(=O)NCc1ccco1 |  | 88.6 µM (active) |
| Oc1ccccc1-c1cc(-c2ccccc2Cl)[nH]n1 |  | 1.62 µM (active) |
